dFosB act-1: mouse delta FosB homodimer activation; P13346; purified delta FosB, TAMRA-CDK5 oligo fluorescence polarization; percent of positive-control signal above neutral wells; activation, % at 25 µM; actives 0.99% (n = 340,000);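 active = mean activation above about 17%, with every replicate also reaching it, limit read from the data, passing the limit was not always enough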
GSIS activator: GLuc luminescence reporter in INS-1E cells, primary screen for activators of glucose-dependent secretion of insulin. INS-1E GLuc reporter insulin secretion, 2-3 h. activation, % at 16.6 µM. actives 0.61% (n = 370,000). AID 743287;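 active = lowest replicate activation of at least 40%, so every replicate reaches that level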;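 also: 0% = median of neutral control wells and 100% = median of IBMX positive control wells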
Vif imaging: HIV Vif inhibition. AID 602346. inhibition, % at 7.49 µM. actives 0.35% (n = 340,000). HEK293T cells, Vif self-association by quenched fluorescence, imaging, 24 h; in the data active = inhibition above about 50%, passing the limit was not always enough
Bfl-1 A1 inh: inhibitors of the anti-apoptotic protein A1, read as caspase activation; MEF A1-2A-BIM cells, Caspase-Glo 3/7 luminescence, 3 h; percent of clofoctol response, vehicle zero; caspase activation, % (test concentration not listed); actives 0.066% (n = 330,000); AID 2462;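 active = over half of replicate activation scores above 10%, or exactly half above 10 with the replicate mean above 10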
Neddylation inh: blocks human cullin neddylation. TR-FRET cullin neddylation, biochemical. P61081+Q13564. inhibition, % at 25 µM. actives 0.58% (n = 360,000); in the data active = inhibition above about 36%
Target sequence (P61081 whole entry, looked up): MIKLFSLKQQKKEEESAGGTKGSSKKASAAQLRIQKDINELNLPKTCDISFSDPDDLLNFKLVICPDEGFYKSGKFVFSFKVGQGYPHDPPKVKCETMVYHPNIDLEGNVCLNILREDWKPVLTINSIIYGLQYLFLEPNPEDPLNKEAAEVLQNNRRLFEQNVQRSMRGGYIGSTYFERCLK
Target sequence (Q13564 whole entry, looked up): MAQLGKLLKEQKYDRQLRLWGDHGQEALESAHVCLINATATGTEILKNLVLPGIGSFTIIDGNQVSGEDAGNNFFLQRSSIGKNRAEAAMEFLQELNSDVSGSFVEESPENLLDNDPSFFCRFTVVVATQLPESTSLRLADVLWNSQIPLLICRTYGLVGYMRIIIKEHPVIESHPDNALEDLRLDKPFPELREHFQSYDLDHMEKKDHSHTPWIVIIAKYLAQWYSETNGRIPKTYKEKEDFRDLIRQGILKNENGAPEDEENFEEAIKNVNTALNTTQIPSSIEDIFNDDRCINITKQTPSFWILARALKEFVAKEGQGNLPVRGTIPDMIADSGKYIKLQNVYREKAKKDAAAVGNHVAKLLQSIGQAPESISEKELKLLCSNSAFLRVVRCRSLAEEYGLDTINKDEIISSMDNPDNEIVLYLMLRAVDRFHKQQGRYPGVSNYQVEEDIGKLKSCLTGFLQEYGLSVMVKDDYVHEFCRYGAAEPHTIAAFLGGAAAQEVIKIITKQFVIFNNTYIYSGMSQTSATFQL
dFosB act-2: delta FosB (mouse) homodimer activation; shares compounds with dFosB act-1; 2,400 tested, under 10 active; purified delta FosB, TAMRA-CDK5 oligo fluorescence polarization; normalised: neutral wells 0, positive control 100; activation, % at 24.9 µM; AID 588690;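 active = highest replicate activation at or above 34% and every replicate reaching that threshold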;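 also: higher polarization means more probe DNA bound by delta FosB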
Neddyl conf: confirmation of human cullin neddylation inhibitors. shares compounds with Neddylation inh. TR-FRET cullin neddylation biochemical assay. calls only at 25 µM. actives 13% (n = 1,800); in the data active = inhibition above about 40%;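 also: neddylation substrate is the cullin 1 ring ligase complex with SKP2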
* marks the source's active call; other numbers are inactive results; i = inactive; . = no result shown. Rows were chosen to be rich in hits. Some 1.9% of all compounds tested hit in one or more screens of this group.

SMILES | dFosB act-1 | GSIS activator | Vif imaging | Bfl-1 A1 inh | Neddylation inh | dFosB act-2 | others
CCC(=O)Nc1ccc2c(c1)C(=O)N(C)C[C@@H](OC)[C@H](C)CN(C(=O)c1cnccn1)[C@@H](C)CO2 | . | 2.1 | . | . | . | .
CC(=O)Nc1ccc(Sc2ncccc2C(=O)Nc2cc(Cl)cc(Cl)c2)cn1 | 81.7* | -15.0 | 10.4 | 0.4 | -66.2 | -0.7
O=C(NNC(=O)c1ccc(Cl)s1)c1csc(N2CCOCC2)n1 | 21.3* | 3.1 | 4.0 | -0.4 | 8.9 | -2.3
Nc1nonc1-n1nnc(C(=O)N/N=C/c2ccc3c(c2)OCO3)c1CSc1ccccc1 | 36.1* | . | 3.2 | 1.4 | 42.1* | 0.2 | Neddyl conf=i
C[C@H](O)C#Cc1cnc2c(c1)C(=O)N([C@H](C)CO)C[C@@H](C)[C@@H](CN(C)CC1CCOCC1)O2 | . | 14.0 | . | . | . | .
C[C@@H]1CN([C@H](C)CO)C(=O)c2c(c3ccccc3n2C)-c2ccccc2CO[C@@H]1CN(C)Cc1ccccc1 | . | -19.9 | . | . | . | .
Cc1ccc(CNC(=O)c2ccc(N3CCC4(CC3)CC(c3cccc(Br)c3)=NO4)c(NC(=O)c3c(Cl)cccc3Cl)c2)cc1 | 24.1* | -3.0 | -2.9 | 0.8 | -53.2 | 0.8
Cc1c(C(=O)Nc2ccc(S(N)(=O)=O)cc2)oc2ccc(Cl)cc12 | 26.7* | -4.9 | -0.1 | 0.4 | 44.1* | 2.0 | Neddyl conf=i
COc1cc(NC(=O)c2ccco2)c(OC)cc1NC(=O)c1cc(OC)c(OC)c(OC)c1 | -10.9 | -3.8 | -1.8 | -0.1 | 12.2 | .
Cc1cc(C)c2c(n1)sc1c(-c3ccccc3)c(C#N)c(N)nc12 | 29.3* | 52.5 | 1.3 | 1.1 | 13.5 | -1.5
O=C(N/N=C/c1ccc(OC(=O)c2ccc([N+](=O)[O-])cc2)cc1)c1cccnc1 | 5.0 | -3.2 | 2.1 | -8.8 | -24.1 | .
Cn1nc(-c2ccc(C(=O)Nc3ccc(F)cc3)cc2)c2ccccc2c1=O | 51.4* | . | 1.8 | -0.7 | -17.9 | -1.7
CNC[C@@H]1Oc2ncc(Br)cc2C(=O)N([C@@H](C)CO)C[C@H]1C | . | 29.1 | . | . | . | .
COc1ccc(N(CC(=O)Nc2ccc(OC)c(Cl)c2)S(=O)(=O)c2c(C)noc2C)cc1 | 3.4 | . | -0.9 | -0.5 | -7.5 | .
Cc1ccc(C)n1-c1ccccc1N | . | . | . | 0.1 | . | .
O=C(NCc1ccc2c(c1)OCO2)C1CCN(c2nccc(C(F)(F)F)n2)CC1 | 18.3* | . | -0.2 | 0.4 | -48.0 | -13.7
COc1cccc(CC(=O)n2nc(N)c3cc4ccc(OC)cc4nc32)c1 | 32.2* | . | -11.9 | 0.2 | 41.1* | 4.5 | Neddyl conf=i
O=C(NNC1=Nc2ccccc2SC1)c1ccc(Cl)cc1 | 24.0* | . | -4.7 | -0.3 | -0.6 | -9.5
O=[N+]([O-])c1ccccc1/C=C/C=N/n1c(-c2cc(-c3ccccc3)n[nH]2)n[nH]c1=S | 53.6* | . | 0.4 | 0.6 | 81.1* | 2.4 | Neddyl conf=i
O=C(N/N=C/c1cccc2ccccc12)c1cc2ccccc2o1 | 20.3* | 32.5 | 25.6 | . | 12.7 | 5.3
COc1ccc(OC)c(NC(=O)COC(=O)c2ccc(-n3cnnn3)cc2)c1 | 3.3 | . | 2.6 | 0.0 | 4.4 | .
O=c1oc(-c2ccccc2)cc2ccccc12 | . | 10.3 | -20.9 | . | 35.5 | .
C=CCN(c1ccccc1OC)S(=O)(=O)c1cccc(C(=O)NCC(c2ccc(OC)cc2)N2CCCC2)c1 (stereo not drawn) | 27.3* | -32.8 | -12.5 | . | -6.9 | -1.5
NC(N)=NS(=O)(=O)c1ccc(NC(=S)NC(=O)/C=C/c2ccco2)cc1 | 7.0 | 10.8 | 14.8 | 1.0 | 4.3 | .
COc1ccc(OCCOc2ccccc2[N+](=O)[O-])cc1 | -3.0 | 3.8 | 1.4 | -1.8 | -5.3 | .
SMILES | dFosB act-1 | GSIS activator | Vif imaging | Bfl-1 A1 inh | Neddylation inh | dFosB act-2 | others
COc1ccc(S(=O)(=O)N(C)C[C@@H]2Oc3ccc(NC(=O)Nc4cccc5ccccc45)cc3C(=O)N([C@@H](C)CO)C[C@H]2C)cc1 | . | 17.3 | . | . | . | .
Oc1ccc(Nc2ncnc3c2oc2ccccc23)cc1 | -1.9 | 19.8 | -3.9 | -1.3 | 14.4 | .
COc1nc(NC(C)(C)C)nc(Oc2ccc(=O)n(C)n2)n1 | -2.9 | . | -2.9 | . | 3.9 | .
CO[C@@H]1CN(C)C(=O)c2cc(NC(=O)C3CCC3)ccc2OC[C@@H](C)N(Cc2nccs2)C[C@H]1C | . | -5.0 | . | . | . | .
O=C(N/N=C/c1ccc(-c2cccc(C(F)(F)F)c2)o1)c1ccccc1O | 31.6* | 6.4 | 1.7 | 1.1 | 51.4* | 3.6 | Neddyl conf=i
CCOC(=O)c1sc2nc(C)[nH]c(=S)c2c1C | 20.6* | -6.5 | 2.3 | . | -261.2 | 2.8
Clc1ccc2[nH]c3c(NCCCN4CCOCC4)ncnc3c2c1 | 22.0* | . | -0.8 | 0.6 | 38.1* | 0.3 | Neddyl conf=i
COc1ccc(NC(=O)N[C@H]2CC[C@@H](CCNC(=O)c3cc(Cl)cc(Cl)c3)O[C@@H]2CO)cc1 | . | -6.9 | . | . | . | .
COc1ccccc1NC(=O)c1sc2ncn(CC(=O)Nc3ccccc3)c(=O)c2c1C | 48.9* | -3.4 | 10.2 | 0.8 | -42.9 | 0.8
Nc1nonc1-n1nnc(C(=O)N/N=C/c2ccc(OCc3ccccc3)cc2)c1COc1ccc(F)cc1 | -0.2 | -8.7 | 0.7 | -0.3 | . | .
COc1ccc(NC(=O)c2c[nH]c(=O)n(-c3ccc(C)c(C)c3)c2=O)c(OC)c1 | 34.6* | -1.6 | 13.9 | . | 63.6* | 4.5 | Neddyl conf=i
CCCC#Cc1cnc2c(c1)C(=O)N([C@@H](C)CO)C[C@H](C)[C@@H](CN(C)C(=O)Cc1ccncc1)O2 | . | 0.1 | . | . | . | .
NCCCCc1ccc2ccc3cccc4ccc1c2c34 | 31.9* | 16.9 | -0.9 | . | 51.5* | 0.6 | Neddyl conf=i
CCOc1ccc(-n2cc(C(=O)Nc3cccc(OC)c3)c3cc(OC)c(OC)cc3c2=O)cc1 | 40.0* | . | 10.6 | 0.8 | -68.6 | 3.7
CO[C@H]1CN(C)C(=O)c2ccc(NC(=O)C3CC3)cc2OC[C@H](C)NC[C@@H]1C | . | 5.7 | . | . | . | .
C[C@@H]1CCCCO[C@H](CN(C)C(=O)Nc2ccc(C(F)(F)F)cc2)[C@@H](C)CN([C@H](C)CO)C(=O)c2cc(NC(=O)Nc3ccc(C(F)(F)F)cc3)ccc2O1 | . | 11.2 | . | . | . | .
COc1cc(/C=N/NC(=O)c2ccccc2O)ccc1OCC(=O)Nc1ccccc1 | 27.5* | 10.4 | 1.6 | -0.4 | . | 1.6
Cc1ccc(S(=O)(=O)N[C@@H]2C=C[C@H](CC(=O)NC3CCCCC3)O[C@H]2CO)cc1 | . | 2.3 | . | . | . | .
COc1ccc(NC(=O)c2cc(S(=O)(=O)N3CCS(=O)(=O)CC3)ccc2Cl)cc1 | 51.9* | . | -11.9 | 0.0 | -3.5 | 2.4
CCOc1cc(/C=N\NC(=O)Cc2ccccc2)ccc1OCC(=O)Nc1ccc(C)c(C)c1 | 24.0* | . | 30.5 | -0.1 | 8.1 | 3.1
CCc1ccccc1NC(=O)c1ccc2nc(N3CCOCC3)sc2c1 | -6.1 | 6.3 | 2.6 | -0.4 | 1.4 | .
